Only a sample is shown.
aSyn 5UTR act = Activators via SNCA 5'UTR binding, MLPCN. alpha-synuclein 5'UTR reporter, activators screen. activity score, % (tested at 7.5 µM), hits read low. 300,000 compounds, 7.1% hits. AID 1814; in the data active = activity score below about -60%
Numbers stand for hits; – = inactive.

SMILES | aSyn 5UTR act
Clc1ccc(N/N=C/c2cccnc2)cc1 | -123.4
C/C(CC(=O)Nc1cc(C)ccn1)=N\NC(=O)C(=O)Nc1cccc(C)c1 | -74.3
CCOc1ccc2[nH]c3c(NCC(C)C)ncnc3c2c1 | -99
Cc1nc2cc(-c3ccccc3)[nH]n2c(=O)c1C | -114
CCOc1ccc(C(=O)NC(=S)Nc2cccnc2)cc1 | -135
Cc1[nH][nH]c(=O)c1C=Nc1ccc(C(F)(F)F)cc1 | -77
Nn1c(SCC(=O)Nc2ccc(F)cc2F)nnc1C1CCCCC1 | -64
COc1ccc2c(c1OC)C(=O)N1c3ccccc3SC21 (stereo unspecified) | -142
S=C(NCc1ccccn1)Nc1ccccc1 | -85.7
O=C(/C=C/c1ccc(OCCCF)cc1)N1CCOCC1 | -70
Cc1nc2nc(-c3ccccc3)[nH]n2c(=O)c1C | -119
CC(C)(C)n1cnc2cc(NCc3cccs3)ccc21 | -102.0
COc1ccccc1N1CCN(/N=C\c2ccccc2)CC1 | -103
CC(=O)NC1Sc2ccccc2N=C1c1ccccc1 (stereo unspecified) | -181
Nc1nc2ccccc2n1C(=O)CCc1ccccc1 | -63
Cn1cc(C(=O)N/N=C/c2ccc3c(c2)OCO3)c2ccccc21 | -276
CC(=O)Nc1ccc2cc3ccc(NC(C)=O)cc3nc2c1 | -73
CN(C)c1ccc(/C=N/NC(=S)NCc2ccco2)cc1 | -127
O=C(Nc1ccc2c(c1)C(=O)NC2=O)c1ccc2ncsc2c1 | -63
COc1cc(C)ccc1OCCOc1ccccc1Cl | -208.0
O=C(NC1CCCCCCC1)c1cc(F)c(F)cc1Cl | -81
COc1ccccc1-n1cc2ccc([N+](=O)[O-])cc2n1 | -118.7
CCCN(CCC)c1ncnc2c1cnn2-c1ccc(OC)cc1 | -77
COc1cc(NS(=O)(=O)c2ccc(C)cc2)c2ncccc2c1 | –
Cc1cc(C)cc(OCCn2nnc3ccccc32)c1 | -126
SMILES | aSyn 5UTR act
Nc1n[nH]c(N)c1N=Nc1ccc2c(c1)OCO2 | -229
CC(O)CNc1nc2sc3c(c2c(=O)n1CCc1ccccc1)CCCCC3 (stereo unspecified) | -72
COCC(=O)Nc1nc(-c2ccc(-c3ccccc3)cc2)cs1 | -220
Cc1oc(=O)c(NC(=O)c2cccc(Cl)c2)cc1C(=O)c1ccccc1 | -237
Cc1ccc(C(=O)N/N=C\c2sccc2C)cn1 | -75.3
C/C(CC(C)C)=N\NS(=O)(=O)c1ccc(C)c([N+](=O)[O-])c1 | –
C=CCc1ccc(OCc2ccc(C(=O)Nc3ccc(NC(C)=O)cc3)o2)c(OC)c1 | -74.2
CCC(=O)c1ccc(OCc2ccccc2)c(OC)c1 | -85
COc1ccc(NC(=O)c2noc3c2CCCCC3)cc1 | -100.4
Cc1nc2ccc(CN(C)c3ccc(C(=O)N[C@@H](CCC(=O)O)C(=O)O)s3)cc2c(=O)[nH]1 | –
CCCC(=O)Nc1sc2c(c1C#N)CCCCC2 | -167
CCc1cc2c(SCC(=O)c3ccccc3)ncnc2s1 | -122
Cc1cccc2c(C(=O)N3CCN(c4ccccc4)CC3)cc(-c3ccncc3)nc12 | –
C/C(=N\NC(=O)c1ccco1)c1ccc(NC(=O)c2cccs2)cc1 | -106
O=C1c2ccccc2C(=O)N1CCc1c[nH]c2ccccc12 | -172.1
CCOC(=O)/C(=N/Nc1ccc(C)cc1)S(=O)(=O)c1ccc(Cl)cc1 | -142
[O-][n+]1c2ccccc2c2n1CCCN=C2c1ccc(Cl)cc1 | -149.1
Cc1ccc(-c2nc3ccc(Cl)cc3n2OC(C)C(=O)O)cc1 (stereo unspecified) | -127
O=[N+]([O-])c1ccc2cn(-c3ccccc3)nc2c1 | -200.0
CCC(C)NC(=O)Cn1c(COc2ccc(Cl)cc2Cl)nc2ccccc21 (stereo unspecified) | -122
Cc1ccc2nc(N/C(=N/S(=O)(=O)c3ccc(F)cc3F)c3ccccc3)sc2c1 | -108
c1ccc(-c2noc(-c3ccncc3)n2)nc1 | -62
CC(=O)n1c2ccccc2c2nc3ccccc3nc21 | -98.1
CCC(CC)C(=O)Nc1cccc(C(=O)NCCc2ccccc2)c1 | -64
CCCN(CCC)S(=O)(=O)c1ccc(C(=O)Nc2nnc(-c3cc(OC)cc(OC)c3)o2)cc1 | –
SMILES | aSyn 5UTR act
CCC(C)NC(=O)Cc1c(C)c2cc3c(cc2oc1=O)OC(C)(C)CC3 (stereo unspecified) | -118.2
CC1=NN(C(N)=S)C(=O)C1N=Nc1cccc(C)c1 (stereo unspecified) | -75
O=C(Nc1ccc2nc3n(c(=O)c2c1)CCCCC3)c1c(F)ccc([N+](=O)[O-])c1F | –
O=C(CN1C(=O)S/C(=C\C=C\c2ccccc2)C1=O)Nc1cccc(O)c1 | -218
CN(C)c1ccc(/C=N/NC(=S)NCc2ccccc2)cc1 | -85
CCOC(=O)C1(CCOC)CCN(Cc2nc(C(C)C)cs2)CC1 | -67
O=c1c2ccccc2nc2c3ccccc3c(NCc3ccco3)nn12 | -81.5
NC(=S)N/N=C/c1ccc2c(c1)OCCO2 | -76.0
O=C(COC(=O)C1CC1)c1c[nH]c2ccccc12 | -177
O=C(Nc1cccnc1)c1ccc(CSc2ccccc2)cc1 | -115
CCc1cc2c(=O)n(-c3ccc(Br)cc3)cnc2s1 | -160
COc1ccccc1C(=O)Nc1nnc(-c2ccccc2)s1 | -152.9
Cc1ccc2nc(SCC(=O)N3CCCC3)[nH]c2c1 | -129
Cc1cc(N)n(-c2nc3ccccc3s2)n1 | -157
COc1ccc2cc(C(=O)N3CCc4ccccc43)[nH]c2c1 | -121.8
CCn1cc(NC(=O)CCl)c(C)n1 | -103.6
Cc1c(C(=O)Nc2cccc3cccnc23)oc2ccccc12 | -118
CS(=O)(=O)c1ccc2nc(NC(=O)c3cccc([N+](=O)[O-])c3)sc2c1 | -136
CC(=O)Oc1ccccc1C(=O)Nc1ccccc1 | -92.7
Cc1ccc2nc(N3C(=O)C(O)=C(C(=O)c4cc5ccccc5o4)C3c3cccs3)sc2c1 (stereo unspecified) | -85
CCOc1ccc(NC(=O)c2ccc(CC)s2)c([N+](=O)[O-])c1 | -168
O=C(/C=C/Nc1ccc(Oc2ccccc2Cl)cc1)c1ccco1 | -183.8
CC(Oc1ccc(Cl)cc1Cl)c1nc(-c2ccccn2)no1 (stereo unspecified) | -129
C=CCNc1nc(-c2ccc(Cl)cc2)cs1 | -238.3
CCC(=O)NC(=S)Nc1ccc(-c2nc3ccc(C)cc3s2)cc1 | -238
SMILES | aSyn 5UTR act
COC(=O)c1c(C)[nH]c(O)c1C=Nc1ccc(C(C)C)cc1 | -71
CCC(=O)n1nc(-c2ccc(OC)cc2)nc1SC | -92
COc1ccc2nc3sc(C(=O)NCc4cccs4)c(N)c3cc2c1 | -97
Cc1ccc(SCC(=O)Nc2ccc(N3CCN(C)CC3)c(F)c2)cc1 | -82
O=c1c(-c2ccc(Cl)cc2)c[nH]n1-c1ccccc1 | -145
Cc1ccsc1C(=O)Nc1ccc(OCc2ccccc2)cc1 | -191
Cc1ccc2c(CC(=O)NCc3ccco3)coc2c1C | -95.1
Cc1nn(CC(=O)c2ccccc2Cl)c(C)c1[N+](=O)[O-] | -177
O=C(Cc1ccccc1[N+](=O)[O-])OCC(=O)c1c[nH]c2ccccc12 | -69
COc1ccccc1C(=O)Nc1nnc(SCC(=O)Nc2ccc3c(c2)oc2ccccc23)s1 | -152.1
O=C(CCCc1nc(-c2ccccc2Cl)no1)NC1CCCC1 | –
